Test results published in PubChem BioAssay (Tox21).
Inconclusive results are not listed. Calls of active or inactive are those of the source. Unless noted, calls follow the shape of the full dose curve.

Experiments:
[1] = Nuclear factor erythroid 2-related factor 2/antioxidant responsive element (Nrf2/ARE) small molecule agonists: qHTS cell viability counter screen in human keratinocytes (AID 1919968; active = well fitted curve in the direction sought with a large enough effect in the repeat runs; an effect the other way counts as inactive or inconclusive; also: nearly all actives have a fitted effect of over 55% in size; also: potency is read from the fitted curve at half-maximal effect)
Summary of the method: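 Stably transfected HaCaT (KeratinoSens), 1,500/well. Test agents in DMSO were applied for 23 h, 37 C/5% CO2. CellTiter-Fluor was incubated 1 h before the fluorescence read.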

[2] = Nuclear factor erythroid 2-related factor 2/antioxidant responsive element (Nrf2/ARE) small molecule agonists: luciferase reporter gene qHTS assay in human keratinocytes (AID 1919969); also: nearly all actives have a fitted effect of over 35% in size; also: potency is read from the fitted curve at half-maximal effect
[3] = target: Gonadotropin-releasing hormone receptor (Homo sapiens) (UniProt P30968); test: Human gonadotropin-releasing hormone receptor (GnRHR) small molecule agonists, calcium flux assay in GnRHR-HEK293 cells (AID 1920063); also: nearly all actives have a fitted effect of over 35% in size
Sequence of Gonadotropin-releasing hormone receptor (Homo sapiens) (P30968 whole entry, looked up): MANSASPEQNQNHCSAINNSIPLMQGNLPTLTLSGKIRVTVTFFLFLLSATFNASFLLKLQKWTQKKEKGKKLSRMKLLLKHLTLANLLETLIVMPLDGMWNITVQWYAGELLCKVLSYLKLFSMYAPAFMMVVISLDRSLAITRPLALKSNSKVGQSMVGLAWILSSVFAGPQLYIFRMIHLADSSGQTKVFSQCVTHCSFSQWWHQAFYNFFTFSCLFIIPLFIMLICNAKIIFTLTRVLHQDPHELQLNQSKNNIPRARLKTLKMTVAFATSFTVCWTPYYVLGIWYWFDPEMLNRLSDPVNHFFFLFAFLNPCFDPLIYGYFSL
Summary of the method: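 Stable human GnRHR HEK293 line. 18 h plating, then calcium dye for 1 h at 37 C. Agonist-mode compound addition from DMSO stocks; fluorescence monitored 3 min.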

[4] = target: KiSS-1 receptor (Homo sapiens) (UniProt Q969F8); test: Human kisspeptin (KISS1R) small molecule agonists, calcium flux assay in KISS1R-HEK293 cells (AID 1920064; active = well fitted curve in the direction sought with a large enough effect in the repeat runs; an effect the other way counts as inactive or inconclusive)
Sequence of KiSS-1 receptor (Homo sapiens) (Q969F8 whole entry, looked up): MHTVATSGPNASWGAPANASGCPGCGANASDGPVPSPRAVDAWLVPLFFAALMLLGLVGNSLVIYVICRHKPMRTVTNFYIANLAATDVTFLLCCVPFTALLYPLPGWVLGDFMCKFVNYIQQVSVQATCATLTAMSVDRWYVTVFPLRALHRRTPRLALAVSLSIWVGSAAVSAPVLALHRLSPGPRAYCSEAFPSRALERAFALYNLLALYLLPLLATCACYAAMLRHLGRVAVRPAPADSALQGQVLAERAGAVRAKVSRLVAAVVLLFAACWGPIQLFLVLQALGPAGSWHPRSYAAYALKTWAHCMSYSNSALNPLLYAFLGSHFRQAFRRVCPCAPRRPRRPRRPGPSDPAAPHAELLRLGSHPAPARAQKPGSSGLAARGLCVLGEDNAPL
Summary of the method: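 After overnight (18 h) culture at 37 C/5% CO2, human KISS1R-HEK293 cells received calcium dye for 1 h, then test compound; emission at 540 nm (excitation 480 nm) was tracked for 3 min.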

[5] = G protein-coupled receptor (GPCR) small molecule agonists, calcium flux assay: HEK293 wild type cell line counter screen (AID 1920065)
Summary of the method: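 Following 18 h incubation at 37 C/5% CO2, plates got calcium dye for 1 h; compounds, ATP or DMSO were then pinned in and fluorescence followed kinetically (480/540 nm).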

[6] = p53 small molecule agonists, cell-based qHTS assay with human liver microsomes (AID 1963577)
Summary of the method: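 Compounds act here after metabolic activation: human liver microsomes and NADPH, both at 0.5 mg/mL final, were co-added to p53RE-bla cells. Incubation ran 16 h at 37 C, followed by LiveBLAzer detection.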

[7] = p53 small molecule agonists, cell-based qHTS assay with rat liver microsomes (AID 1963578)
Summary of the method: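 Read-out is beta-lactamase reporter fluorescence (LiveBLAzer, 2 h, room temperature, dark) in p53RE-bla cells treated 16 h at 37 C with compound, rat liver microsomes and NADPH, both 0.5 mg/mL final.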

[8] = p53 small molecule agonists, cell-based qHTS assay with human liver microsomes: qHTS cell viability counter screen (AID 1963579); also: nearly all actives have a fitted effect of over 45% in size; also: potency is read from the fitted curve at half-maximal effect
Summary of the method: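 Cells carrying the p53 response-element beta-lactamase reporter are treated for 16 h at 37 C with test compounds in the presence of human liver microsomes and NADPH (both 0.5 mg/mL final); ATP-based CellTiter-Glo luminescence then reports viability.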

[9] = p53 small molecule agonists, cell-based qHTS assay with rat liver microsomes: qHTS cell viability counter screen (AID 1963580); also: nearly all actives have a fitted effect of over 45% in size
Summary of the method: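 After the beta-lactamase ratio was read, CellTiter-Glo was added to the same wells and luminescence measured at 30 min; cells had been treated 16 h at 37 C with compounds, rat liver microsomes and NADPH (0.5 mg/mL final each).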

[10] = target: 5-hydroxytryptamine receptor 2A (Homo sapiens) (UniProt P28223); test: 5-hydroxytryptamine receptor 2A (HTR2A) small molecule antagonists, cell-based qHTS assay (AID 1963586); also: nearly all actives have a fitted effect of over 45% in size
Sequence of 5-hydroxytryptamine receptor 2A (Homo sapiens) (P28223 whole entry, looked up): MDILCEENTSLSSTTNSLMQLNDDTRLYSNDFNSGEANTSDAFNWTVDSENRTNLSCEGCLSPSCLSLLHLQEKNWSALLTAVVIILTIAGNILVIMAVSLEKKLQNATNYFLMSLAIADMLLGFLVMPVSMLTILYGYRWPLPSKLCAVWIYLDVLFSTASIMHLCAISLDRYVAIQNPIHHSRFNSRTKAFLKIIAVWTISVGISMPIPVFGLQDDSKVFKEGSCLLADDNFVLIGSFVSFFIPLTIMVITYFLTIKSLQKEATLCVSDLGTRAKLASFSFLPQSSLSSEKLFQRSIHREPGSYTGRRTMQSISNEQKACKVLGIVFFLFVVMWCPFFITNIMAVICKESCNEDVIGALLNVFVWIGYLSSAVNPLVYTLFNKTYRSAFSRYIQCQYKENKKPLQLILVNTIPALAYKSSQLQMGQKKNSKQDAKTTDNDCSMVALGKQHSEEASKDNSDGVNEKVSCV
Summary of the method: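 CHO cells stably expressing human HTR2A were plated for 18 h at 37 C, then loaded with calcium dye for 1 h. Compounds were preincubated 5 min at room temperature before DOI (4 nM solution) was added. Kinetic fluorescence was read for 3 min.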

[11] = target: 5-hydroxytryptamine receptor 2A (Homo sapiens) (UniProt P28223); test: 5-hydroxytryptamine receptor 2A (HTR2A) small molecule agonists, cell-based qHTS assay (AID 1963587); also: nearly all actives have a fitted effect of over 30% in size; also: potency is read from the fitted curve at half-maximal effect
Summary of the method: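 CHO cells stably expressing human HTR2A, plated 18 h, loaded with calcium dye 1 h at 37 C. Agonist mode: compounds added and intracellular calcium fluorescence recorded kinetically for 2 min at 1 sec intervals.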

[12] = target: Muscarinic acetylcholine receptor M1 (Homo sapiens) (UniProt P11229); test: Cholinergic receptor muscarinic 1 (CHRM1) small molecule antagonists, cell-based qHTS assay (AID 1963588); also: nearly all actives have a fitted effect of over 40% in size
Sequence of Muscarinic acetylcholine receptor M1 (Homo sapiens) (P11229 whole entry, looked up): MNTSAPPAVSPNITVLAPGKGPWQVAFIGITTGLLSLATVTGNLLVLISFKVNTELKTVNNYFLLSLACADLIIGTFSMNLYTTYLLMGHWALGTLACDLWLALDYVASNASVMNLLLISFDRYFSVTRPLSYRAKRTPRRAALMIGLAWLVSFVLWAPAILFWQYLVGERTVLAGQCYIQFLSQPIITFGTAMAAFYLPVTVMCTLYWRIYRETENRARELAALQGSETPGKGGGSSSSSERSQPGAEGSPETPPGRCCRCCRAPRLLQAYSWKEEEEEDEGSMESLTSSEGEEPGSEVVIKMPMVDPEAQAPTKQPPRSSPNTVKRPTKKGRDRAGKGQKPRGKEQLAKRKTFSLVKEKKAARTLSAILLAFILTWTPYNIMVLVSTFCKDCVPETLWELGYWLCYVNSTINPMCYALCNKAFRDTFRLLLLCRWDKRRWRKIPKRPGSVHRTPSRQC
Summary of the method: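 Compounds were tested at 15 concentrations in three independent runs. Dye-loaded CHRM1-CHO cells were exposed 5 min at room temperature before stimulation by acetylcholine added at 50nM. Intracellular calcium was read kinetically on FDSS for 3 min.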

[13] = target: Muscarinic acetylcholine receptor M1 (Homo sapiens) (UniProt P11229); test: Cholinergic receptor muscarinic 1 (CHRM1) small molecule agonists, cell-based qHTS assay (AID 1963589); also: nearly all actives have a fitted effect of over 35% in size
Summary of the method: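 Kinetic fluorescence (1 s intervals) of calcium-sensitive dye in human M1 CHO cells after compound addition; cells pre-incubated 18 h at 37 C/5% CO2 and dye-loaded 1 h.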

[14] = target: D(2) dopamine receptor (Homo sapiens) (UniProt P14416); test: Dopamine D2 receptor (DRD2) small molecule agonists, cell-based qHTS assay (AID 1963594); also: nearly all actives have a fitted effect of over 35% in size
Sequence of D(2) dopamine receptor (Homo sapiens) (P14416 whole entry, looked up): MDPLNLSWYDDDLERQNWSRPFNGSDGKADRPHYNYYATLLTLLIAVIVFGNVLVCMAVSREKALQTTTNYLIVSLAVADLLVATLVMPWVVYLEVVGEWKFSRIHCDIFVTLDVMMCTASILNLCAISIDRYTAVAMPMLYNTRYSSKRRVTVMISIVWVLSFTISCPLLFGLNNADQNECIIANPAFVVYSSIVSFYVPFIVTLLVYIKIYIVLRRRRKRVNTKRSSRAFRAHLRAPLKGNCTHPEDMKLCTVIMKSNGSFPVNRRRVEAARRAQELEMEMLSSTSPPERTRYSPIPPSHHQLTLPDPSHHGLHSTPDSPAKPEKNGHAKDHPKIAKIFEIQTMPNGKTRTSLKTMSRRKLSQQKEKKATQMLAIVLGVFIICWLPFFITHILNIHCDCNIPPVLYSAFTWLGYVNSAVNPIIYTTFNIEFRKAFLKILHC
Summary of the method: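 HEK293 cells stably expressing human DRD2, pre-treated with PDE inhibitor Ro20-1724 (0.1 mM final) and compound 10 min at room temperature, then stimulated with NKH477 (200nM […]) for 30 min. cAMP read by HTRF (665/620 nm).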

[15] = target: Beta-2 adrenergic receptor (Homo sapiens) (UniProt P07550); test: Adrenergic beta2 receptor (ADRB2) small molecule antagonists, cell-based qHTS assay (AID 1963592); also: nearly all actives have a fitted effect of over 50% in size; also: potency is read from the fitted curve at half-maximal effect
Sequence of Beta-2 adrenergic receptor (Homo sapiens) (P07550 whole entry, looked up): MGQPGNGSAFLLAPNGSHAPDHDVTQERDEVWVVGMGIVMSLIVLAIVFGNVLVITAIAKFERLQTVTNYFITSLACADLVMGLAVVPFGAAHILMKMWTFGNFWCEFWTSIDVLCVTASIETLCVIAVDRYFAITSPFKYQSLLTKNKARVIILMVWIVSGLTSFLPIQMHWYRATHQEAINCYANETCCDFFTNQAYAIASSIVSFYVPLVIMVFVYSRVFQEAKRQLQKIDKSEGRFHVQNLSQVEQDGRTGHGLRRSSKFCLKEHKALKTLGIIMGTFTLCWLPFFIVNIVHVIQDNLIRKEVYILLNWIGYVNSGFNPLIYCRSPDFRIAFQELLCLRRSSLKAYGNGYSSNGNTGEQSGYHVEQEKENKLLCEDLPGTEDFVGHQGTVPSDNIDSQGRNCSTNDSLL
Summary of the method: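 Assay format: CHO-ADRB2 cells, 18-20hr seeding at 37C/5% CO2, then compound plus 1nM isoproterenol agonist mix for 0.5hr RT. Homogeneous time-resolved fluorescence cAMP detection after 1hr, expressed as 665/615 nm ratio.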

[16] = cAMP Responsive Elements (CRE) small molecule antagonists, cell-based qHTS assay (AID 1963591; active = well fitted inhibition curve with a large enough effect in the signal ratio in the repeat runs, not every such curve was filed as active; the % refers to the signal ratio)
Summary of the method: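 Reporter line CRE-bla HEK 293T in dialyzed-FBS DMEM; cells preincubated 18 h, treated 3 h with compound plus NKH477 (0.25 uM final); LiveBLAzer FRET, 2 h RT.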

[17] = target: D(2) dopamine receptor (Homo sapiens) (UniProt P14416); test: Dopamine D2 receptor (DRD2) small molecule antagonists, cell-based qHTS assay (AID 1963595; active = well fitted inhibition curve with a large enough effect in the signal ratio in the repeat runs, with a control signal flat; the % refers to the signal ratio)
Summary of the method: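 Antagonism was scored as restored cAMP in HEK293-DRD2 cells. These cells were stimulated with 200 nM NKH477 and 12 nM quinpirole for 30 min at room temperature, in the presence of 0.1 mM Ro20-1724.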

[18] = p53 small molecule agonists, cell-based qHTS assay: qHTS cell viability counter screen (AID 1963581); also: nearly all actives have a fitted effect of over 45% in size
Summary of the method: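 qHTS counter screen: 16 h compound exposure at 37 C of p53RE-bla HCT-116 cells (4,000 per well, seeded 5 h prior), cell viability by ATP luminescence.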

[19] = p53 small molecule agonists, cell-based qHTS assay (AID 1963582; active = well fitted activation curve with a large enough effect in the signal ratio in the repeat runs, not every such curve was filed as active; the % refers to the signal ratio)
Summary of the method: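 Measured: fluorescence from cleaved LiveBLAzer substrate. System: p53RE-bla cells, 16 h compound treatment at 37 C, 2 h substrate step at room temperature.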

[20] = cAMP Responsive Elements (CRE) small molecule agonists, cell-based qHTS assay (AID 1963590)
Summary of the method: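 Test agents in DMSO were incubated 3 h at 37 C/5% CO2 with CRE-bla HEK 293T cells seeded 18 h earlier; LiveBLAzer B/G FRET substrate was added and read after 2 h at room temperature.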

Measured: Potency

c1cc[c]([Sb]([c]2ccccc2)[c]2ccccc2)cc1
active: [2] 12.2 µM
not listed: [15] | [16] | [17] | [18] | [19] | [20]
inactive: all other assays above

Cc1ccccc1C(=O)Nc1cccc(OC(C)C)c1
not listed: [9] | [16] | [17] | [18] | [19] | [20]
inactive: all other assays above

O=C1C(=O)c2cccc3cccc1c23
active: [2] 27.3 µM
not listed: [18] | [19] | [20]
inactive: all other assays above

CC(Cl)(Cl)[N+](=O)[O-]
not listed: [9] | [19] | [20]
inactive: all other assays above

C(COCC1CO1)OCC1CO1 (configuration not stated)
active: [2] 68.6 µM | [8] 32.4 µM
not listed: [9] | [18]
inactive: all other assays above

CC(c1ccccc1)(c1ccc(O)cc1)c1ccc(O)cc1
active: [1] 43.3 µM | [8] 45.8 µM | [11] 49 µM | [15] 61.1 µM
not listed: [9] | [14] | [19] | [20]
inactive: all other assays above

C[As+](C)(C)CC(=O)[O-]
not listed: [12] | [13] | [18] | [19]
inactive: all other assays above

CC(Cc1ccccc1)NCc1ccccc1Cl (configuration not stated)
not listed: [9] | [12] | [15] | [17]
inactive: all other assays above

CC(=O)CCc1ccc2c(c1)OCO2
not listed: [9] | [17]
inactive: all other assays above

[Cl][Sn]([Cl])([Cl])[Cl]
not listed: [8] | [15]
inactive: all other assays above

CNNC
not listed: [9] | [13] | [16] | [17] | [20]
inactive: all other assays above

ClP(Cl)(Cl)(Cl)Cl
not listed: [9] | [14]
inactive: all other assays above

CN1[C@@H]2CC[C@H]1CC(O)C2 (some centres not stated)
not listed: [9] | [18]
inactive: all other assays above

CC1=C2C[C@H]3[C@@H](CC=C4C[C@@H](O)CC[C@@]43C)[C@@H]2CC[C@]12O[C@@H]1C[C@H](C)CN[C@H]1[C@H]2C
active: [1] 11.9 µM
not listed: [9] | [11] | [12]
inactive: all other assays above
